# Data from PubChem BioAssay (NCATS).
# Results filed as inconclusive are left out. Entries that show only a call come without a potency. Calls of active or inactive are those of the source. Unless noted, calls follow the shape of the dose curve; as a rule, active = well fitted curve in the direction sought with a large enough effect; inconclusive = small, poorly fitted or top-dose-only effect, or another doubt; inactive = no such curve, though single readings can be large; an effect the other way counts as inactive or inconclusive.
# What was measured:
# [1] = molecular target: Metallo-beta-lactamase type 2 (Klebsiella pneumoniae) (UniProt C7C422); assay: qHTS to identify inhibitors of the New Delhi Metallo-beta-lactamase (NDM): assay validation screen against the NCATS LOPAC Collection (AID 1794843);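 also: nitrocefin turnover by NDM-1 measured as 485 nm absorbance at plateau; series mostly up to about 38 µM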
# Summary of the method: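 NDM-1 at 2 nM final in 50 mM HEPES pH 7.0 with 1 uM ZnSO4 and 0.01% Tween20 was preincubated with library compounds in DMSO. Nitrocefin (50 uM stock) was then added, and absorbance at 485 nm was read at the kinetic plateau.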
# [2] = molecular target: Glutathione peroxidase 1 (Homo sapiens) (UniProt P07203); assay: Primary qHTS Assay for Inhibitors of Recombinant Selenoprotein Glutathione Peroxidase 1 (GPX1) (AID 1845191); also: nearly all actives have a fitted effect of over 65% in size; also: potency is read from the fitted curve at half-maximal effect
# Summary of the method: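 GR-coupled assay: compounds preincubated 30 min at room temperature with GPX1, then reaction started with CHP; final 10 nM GPX1, 1 mM GSH, 0.5 mM CHP, 0.5 mM NADPH, 100 nM GR, 0.01% BSA, pH 7.5 Tris buffer. NADPH fluorescence (340/450 nm) read at 0 and 15 min.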
# [3] = HepG2 viability counterscreen (readout 1: protease activity) against the NCATS DSHEA and TCM libraries (AID 1794841);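 also: cells exposed to compounds for about 24 h before the protease read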
# Summary of the method: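 1,000 HepG2 cells/well, 4 h attach; compounds ~24 h, 37C/5% CO2. Readout 1: GF-AFC 25 uM final, 30 min, fluorescence 380/510 nm. Readout 2: CellTiter-Glo, 30 min RT, luminescence.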
# [4] = molecular target: Phospholipid hydroperoxide glutathione peroxidase GPX4 (Homo sapiens) (UniProt P36969); assay: Primary qHTS Assay for Inhibitors of Recombinant Selenoprotein Glutathione Peroxidase 4 (GPX4) (AID 1845192); also: nearly all actives have a fitted effect of over 65% in size
# Summary of the method: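 GR-coupled assay: recombinant GPX4 preincubated 30 min with compound at room temperature; final 200 nM GPX4, 1 mM GSH, 0.5 mM cumene hydroperoxide, 0.5 mM NADPH, 100 nM GR, 0.01% BSA, pH 7.5 Tris. NADPH fluorescence (340/450 nm) read at 0 and 15 min.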
# [5] = molecular target: Cytochrome P450 2C9 (Homo sapiens) (UniProt P11712); assay: qHTS for inhibitors of CYP2C9 against the NCATS DSHEA and TCM libraries (AID 1919973);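 also: luminogenic pro-luciferin CYP2C9 substrate turned into luciferin with NADPH regeneration; series mostly up to about 34 µM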
# Summary of the method: (§1)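 Luminescent P450-Glo format: compounds preincubated 15 min with enzyme and luciferin substrate, reaction run 30-45 min after NADPH regeneration solution. Intraplate controls: ketoconazole for CYP3A4 and CYP2C19, sulfaphenazole for CYP2C9.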
# [6] = KB-3-1 P-gp reporter qHTS against the NCATS DSHEA and TCM libraries (AID 1919975)
# Summary of the method: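 CellTiter-Glo luminescence viability readout; KB-3-1 parental cells, 500/well, attached ~4 h, then compound for ~72 h, 37C, 5% CO2. Bortezomib intraplate control.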
# [7] = qHTS Counterscreen for compound interference against the NCATS DSHEA and TCM libraries (AID 1919978); details: firefly luciferase detection reagent interference, luminescence;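 also: compounds preincubated with 1 µM D-luciferin or buffer before detection reagent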
# Summary of the method: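 Luminescence counterscreen for detection-kit interference: compounds at 19.5 nM–39.8 uM final, 15 min RT with 1 uM D-luciferin or buffer only; detection reagent added, 30 min RT, then read.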
# [8] = Dual reporter qHTS for agonist of Pregnane X Receptor (hPXR) against the NCATS DSHEA and TCM libraries: Fluorescence readout (AID 1920058)
# Summary of the method: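 hPXR-Luc HepG2 cells, 2000/well in charcoal-stripped serum, attached 5 h, dosed for ~24 h at 37 °C. Fluorescence read is CellTiter-Fluor viability (Ex/Em 405/540 nm); rifampicin positive, tetraoctyl ammonium bromide (92 µM) cytotoxicity controls.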
# [9] = molecular target: Nuclear receptor subfamily 1 group I member 2 (Homo sapiens) (UniProt O75469); assay: Dual reporter qHTS for agonist of Pregnane X Receptor (hPXR) against the NCATS DSHEA and TCM libraries: Luminescence readout (AID 1920059)
# Summary of the method: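 hPXR-Luc HepG2 cells, 2000/well in 5% charcoal-stripped FBS medium, attached 5 h, then exposed 24 h at 37C to compounds. Viability by CellTiter-Fluor, then luciferase luminescence with ONE-Glo.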
# [10] = molecular target: Nuclear receptor subfamily 1 group I member 2 (Homo sapiens) (UniProt O75469); assay: Dual reporter qHTS for antagonist of Pregnane X Receptor (hPXR) against the NCATS DSHEA and TCM libraries: Luminescence Readout (AID 1920060);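 also: HepG2 cells carrying hPXR luciferase reporter stimulated with rifampicin at 2 µM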
# Summary of the method: (§2)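 Antagonist mode: rifampicin 2 uM final co-added with compounds to hPXR-LucHepG2 cells for 24 h at 37C. Viability by CellTiter-Fluor, Ex/Em 405/540 nm, 1 h; reporter by ONE-Glo luminescence.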
# [11] = Dual reporter qHTS for antagonist of Pregnane X Receptor (hPXR) against the NCATS DSHEA and TCM libraries: Fluorescence Readout (AID 1920061)
# Summary of the method: as §2
# [12] = qHTS drug screen for cell cycle checkpoint inhibitors in PARPi-resistant BRCA-mutant ovarian cancer cell lines. (AID 1963452; calls by dose curve); details: PEO1/OlaR viability, CellTiter-Glo luminescence, 96 h, stronger effect = lower value
# Summary of the method: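 PEO1, PEO4 and PEO1/OlaR ovarian cancer cells, 600 per well, exposed 96 h at 37C to a dilution series. Viability read by CellTiter-Glo luminescence, normalized to DMSO and empty wells; activity summarized as Z-AUC.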
# [13] = molecular target: Luciferin 4-monooxygenase (Photinus pyralis) (UniProt P08659); assay: Primary firefly luciferase (FLuc) qHTS assay for identification of artifact compounds. (AID 1845220); details: outcome: dose series up to 54.1 µM; also: nearly all actives have a fitted effect of over 60% in size
# Summary of the method: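 Enzymatic FLuc inhibition assay: compounds pre-exposed to luciferin/ATP (10 uM each) for 15 min, then purified P. pyralis enzyme at 10 nM added. Read-out: luminescence at 5 min.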
# [14] = Primary fluorescence-based thiol-reactive (MSTI) qHTS assay for identification of artifact compounds. (AID 1845221);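 also: series mostly up to about 54 µM; thiol-reactive compounds lower the probe fluorescence signal; nearly all actives have a fitted effect of over 65% in size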
# Summary of the method: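 Probe: MSTI 4 uM, PBS pH 7.4, 2% DMSO. Incubation 1 h, RT, light-protected. Readout fluorescence 525/598 nm.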
# [15] = tested on: Nanoluciferase (engineered Oplophorus gracilirostris luciferase); assay: Primary Nanoluciferase (NLuc) qHTS assay for identification of artifact compounds. (AID 1845222);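 also: NLuc secreted into diluted conditioned medium of S16 cells; series mostly up to about 54 µM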
# Summary of the method: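 S16 cell supernatant NLuc, 1:55; cpds qHTS; 15 min RT dark; Nano-Glo substrate 1:100, 5 min; luminescence; Hill fit of % inhibition.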
# [16] = Primary redox qHTS assay for identification of artifact compounds. (AID 1845223)
# Summary of the method: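 Amplex Red (25 uM) and HRP (250 mU/mL) in HBSS, with compounds for 15 min, then 250 uM DTT for 30 min, room temperature, dark. Fluorescence 525/598 nm read; normalized to DMSO and 10 uM DA3003; Hill fit.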
# [17] = molecular target: Cytochrome P450 3A4 (Homo sapiens) (UniProt P08684); assay: qHTS for inhibitors of CYP3A4 against the NCATS DSHEA and TCM libraries (AID 1919971);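 also: inhibition lowers luminescence from luciferin made by CYP3A4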
# Summary of the method: as §1
# [18] = molecular target: Cytochrome P450 2D6 (Homo sapiens) (UniProt P10635); assay: qHTS for inhibitors of CYP2D6 against the NCATS DSHEA and TCM libraries (AID 1919972)
# Summary of the method: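 Luminescent P450-Glo read-out of CYP2D6 turnover of a luciferin substrate after NADPH-driven reaction of 30-45 min at room temperature. Compounds were first preincubated 15 min with enzyme at titrated concentrations; quinidine was the intraplate control.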
# [19] = molecular target: Cytochrome P450 2C19 (Homo sapiens) (UniProt P33261); assay: qHTS for inhibitors of CYP2C19 against the NCATS DSHEA and TCM libraries (AID 1919974);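 also: luminescence from luciferin released by CYP2C19 oxidation of a pro-luciferin substrate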; also: potency is read from the fitted curve at half-maximal effect
# Summary of the method: as §1
# [20] = molecular target: Cytochrome P450 1A2 (Homo sapiens) (UniProt P05177); assay: qHTS for inhibitors of CYPIA2 against the NCATS DSHEA and TCM libraries (AID 1919976);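 also: light from luciferin formed by CYP1A2 from a pro-luciferin substrate; series mostly up to about 37 µM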
# Summary of the method: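 Human CYP1A2 with pro-luciferin substrate (typically 100 mM KPO4), 15 min preincubation with compound, then 1x NADPH regeneration for 30-45 min at room temperature in the dark. Luciferin quantified by luciferase luminescence; furafylline intraplate control.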
# [21] = measured here: PEO1 parental Z-AUC
# Sequence of Metallo-beta-lactamase type 2 (Klebsiella pneumoniae) (C7C422 whole entry, looked up): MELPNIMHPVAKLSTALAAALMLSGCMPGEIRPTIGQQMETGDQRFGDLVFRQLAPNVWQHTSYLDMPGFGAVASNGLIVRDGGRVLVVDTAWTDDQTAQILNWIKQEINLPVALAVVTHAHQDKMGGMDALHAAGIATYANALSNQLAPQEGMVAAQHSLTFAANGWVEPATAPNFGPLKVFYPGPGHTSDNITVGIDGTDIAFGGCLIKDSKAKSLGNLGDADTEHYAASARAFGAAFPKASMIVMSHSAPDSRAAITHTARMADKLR
# Sequence of Phospholipid hydroperoxide glutathione peroxidase GPX4 (Homo sapiens) (P36969 whole entry, looked up): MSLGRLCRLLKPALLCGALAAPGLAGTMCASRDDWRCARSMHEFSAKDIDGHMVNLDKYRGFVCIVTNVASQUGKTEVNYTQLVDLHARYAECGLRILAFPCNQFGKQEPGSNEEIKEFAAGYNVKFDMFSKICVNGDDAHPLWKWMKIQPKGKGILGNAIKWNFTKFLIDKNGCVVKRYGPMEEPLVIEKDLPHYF
# Sequence of Glutathione peroxidase 1 (Homo sapiens) (P07203 whole entry, looked up): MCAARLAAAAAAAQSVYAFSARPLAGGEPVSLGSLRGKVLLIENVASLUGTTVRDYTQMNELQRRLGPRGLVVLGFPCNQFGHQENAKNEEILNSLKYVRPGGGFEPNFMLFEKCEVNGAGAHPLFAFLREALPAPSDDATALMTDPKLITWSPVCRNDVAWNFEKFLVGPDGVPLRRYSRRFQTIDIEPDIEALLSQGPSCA
# Sequence of Cytochrome P450 2C9 (Homo sapiens) (P11712 whole entry, looked up): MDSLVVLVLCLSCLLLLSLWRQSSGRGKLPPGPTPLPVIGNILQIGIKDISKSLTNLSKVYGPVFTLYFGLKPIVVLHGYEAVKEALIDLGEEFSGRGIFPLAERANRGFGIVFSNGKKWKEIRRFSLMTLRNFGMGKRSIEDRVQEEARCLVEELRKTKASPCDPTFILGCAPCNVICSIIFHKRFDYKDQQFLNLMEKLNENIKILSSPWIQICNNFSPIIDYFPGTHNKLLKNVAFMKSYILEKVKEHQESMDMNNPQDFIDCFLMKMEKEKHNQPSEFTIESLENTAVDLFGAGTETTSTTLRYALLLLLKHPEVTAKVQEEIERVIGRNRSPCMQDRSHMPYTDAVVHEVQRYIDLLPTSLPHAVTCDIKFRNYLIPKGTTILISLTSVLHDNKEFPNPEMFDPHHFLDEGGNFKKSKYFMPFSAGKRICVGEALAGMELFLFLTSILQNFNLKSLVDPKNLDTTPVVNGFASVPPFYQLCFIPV
# Sequence of Nuclear receptor subfamily 1 group I member 2 (Homo sapiens) (O75469 whole entry, looked up): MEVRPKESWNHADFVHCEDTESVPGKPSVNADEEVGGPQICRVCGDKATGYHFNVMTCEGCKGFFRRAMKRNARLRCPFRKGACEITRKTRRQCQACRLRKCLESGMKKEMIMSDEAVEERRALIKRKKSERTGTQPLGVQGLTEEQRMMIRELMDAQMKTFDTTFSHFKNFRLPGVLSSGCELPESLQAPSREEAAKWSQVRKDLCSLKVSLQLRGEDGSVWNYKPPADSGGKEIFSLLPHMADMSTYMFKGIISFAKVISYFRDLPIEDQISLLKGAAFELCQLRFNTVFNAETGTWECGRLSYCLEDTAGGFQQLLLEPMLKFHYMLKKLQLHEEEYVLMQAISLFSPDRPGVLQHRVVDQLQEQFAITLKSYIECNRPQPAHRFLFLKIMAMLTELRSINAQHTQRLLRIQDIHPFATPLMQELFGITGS
# Sequence of Cytochrome P450 2D6 (Homo sapiens) (P10635 whole entry, looked up): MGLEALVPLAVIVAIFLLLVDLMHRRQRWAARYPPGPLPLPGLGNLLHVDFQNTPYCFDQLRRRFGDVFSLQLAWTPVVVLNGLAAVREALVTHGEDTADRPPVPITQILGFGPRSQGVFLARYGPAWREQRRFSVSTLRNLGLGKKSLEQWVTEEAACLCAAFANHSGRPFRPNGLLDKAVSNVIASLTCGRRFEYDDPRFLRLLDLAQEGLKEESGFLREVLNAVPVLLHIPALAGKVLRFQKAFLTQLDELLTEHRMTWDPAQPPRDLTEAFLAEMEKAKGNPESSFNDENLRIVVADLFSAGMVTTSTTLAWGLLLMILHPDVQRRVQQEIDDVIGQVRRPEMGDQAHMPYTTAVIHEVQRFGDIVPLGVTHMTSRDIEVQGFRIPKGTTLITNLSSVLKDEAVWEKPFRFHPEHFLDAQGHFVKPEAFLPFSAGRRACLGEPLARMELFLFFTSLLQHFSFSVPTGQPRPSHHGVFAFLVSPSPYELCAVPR
# Sequence of Cytochrome P450 2C19 (Homo sapiens) (P33261 whole entry, looked up): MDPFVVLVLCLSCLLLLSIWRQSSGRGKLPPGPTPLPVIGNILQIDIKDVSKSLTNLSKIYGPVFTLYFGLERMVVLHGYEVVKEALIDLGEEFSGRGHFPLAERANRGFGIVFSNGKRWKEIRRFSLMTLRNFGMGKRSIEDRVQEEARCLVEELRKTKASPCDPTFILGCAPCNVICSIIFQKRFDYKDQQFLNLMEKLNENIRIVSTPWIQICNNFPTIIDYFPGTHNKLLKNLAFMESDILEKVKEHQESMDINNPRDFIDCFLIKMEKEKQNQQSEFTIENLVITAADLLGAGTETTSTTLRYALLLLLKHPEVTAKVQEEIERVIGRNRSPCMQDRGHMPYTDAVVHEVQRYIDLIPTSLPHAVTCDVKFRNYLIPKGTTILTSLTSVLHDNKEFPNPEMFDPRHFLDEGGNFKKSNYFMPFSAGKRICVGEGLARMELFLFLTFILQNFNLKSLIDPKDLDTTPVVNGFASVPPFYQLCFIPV
# Sequence of Cytochrome P450 1A2 (Homo sapiens) (P05177 whole entry, looked up): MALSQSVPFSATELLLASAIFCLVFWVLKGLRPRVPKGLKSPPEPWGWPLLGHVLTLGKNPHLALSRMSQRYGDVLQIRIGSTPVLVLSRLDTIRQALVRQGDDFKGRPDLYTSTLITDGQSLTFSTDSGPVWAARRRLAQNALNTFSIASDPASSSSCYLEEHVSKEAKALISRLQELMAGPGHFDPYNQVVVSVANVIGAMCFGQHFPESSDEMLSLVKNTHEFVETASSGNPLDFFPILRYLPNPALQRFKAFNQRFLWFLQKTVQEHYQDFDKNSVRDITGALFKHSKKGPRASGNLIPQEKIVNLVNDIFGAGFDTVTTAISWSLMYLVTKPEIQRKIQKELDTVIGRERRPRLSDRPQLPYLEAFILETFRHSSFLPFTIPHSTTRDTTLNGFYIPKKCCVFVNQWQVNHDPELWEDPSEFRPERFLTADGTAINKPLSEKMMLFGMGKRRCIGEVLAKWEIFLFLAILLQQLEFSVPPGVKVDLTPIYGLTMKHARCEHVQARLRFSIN
# Sequence of Cytochrome P450 3A4 (Homo sapiens) (P08684 whole entry, looked up): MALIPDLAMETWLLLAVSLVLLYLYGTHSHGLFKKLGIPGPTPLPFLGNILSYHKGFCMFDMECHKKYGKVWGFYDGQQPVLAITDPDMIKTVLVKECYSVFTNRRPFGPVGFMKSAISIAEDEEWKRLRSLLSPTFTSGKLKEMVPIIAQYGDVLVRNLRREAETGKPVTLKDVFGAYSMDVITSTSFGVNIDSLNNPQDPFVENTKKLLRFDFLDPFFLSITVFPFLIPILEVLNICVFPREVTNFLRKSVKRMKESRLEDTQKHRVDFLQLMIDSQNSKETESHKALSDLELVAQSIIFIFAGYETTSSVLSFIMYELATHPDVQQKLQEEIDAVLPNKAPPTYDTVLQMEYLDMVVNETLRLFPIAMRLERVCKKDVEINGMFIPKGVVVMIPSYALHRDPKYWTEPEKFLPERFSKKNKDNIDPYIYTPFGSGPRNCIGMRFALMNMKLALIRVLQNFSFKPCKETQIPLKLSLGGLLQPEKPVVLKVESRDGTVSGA
compound,measurement,setting,value
CNCCC(Oc1ccccc1C)c1ccccc1 (stereo not drawn),outcome,[1],inactive
same,Potency,[2],inactive
CO/N=C1\CN(c2nc3c(cc2F)c(=O)c(C(=O)O)cn3C2CC2)CC1CN (stereo not drawn),Potency,[2],inactive
CC(C)COC(=O)c1ccc(N)cc1,Potency,[2],inactive
C=CCc1ccc(O)c(OC)c1,outcome,[3],inactive
same,Potency,[2],inactive
same,Potency,[4],inactive
same,outcome,[5],inactive
same,outcome,[6],inactive
same,max response,[7],-2.5% (inactive)
same,outcome,[8],inactive
same,outcome,[9],inactive
same,outcome,[10],inactive
same,outcome,[11],inactive
O=C1OC(c2ccc(O)cc2)(c2ccc(O)cc2)c2ccccc21,Potency,[2],inactive
Oc1ccc(O)cc1,outcome,[1],inactive
same,Potency,[2],inactive
same,Potency,[4],inactive
O=C(O)c1cc2cc(Cc3cccnc3)ccc2o1,outcome,[1],inactive
same,Potency,[2],inactive
same,Potency,[4],inactive
CC(=O)Nc1c(I)cc(I)c(C(=O)O)c1I,Potency,[2],inactive
CCCn1c(=O)[nH]c(=O)c2[nH]cnc21,outcome,[1],inactive
same,Potency,[2],inactive
C1CCc2nnnn2CC1,outcome,[1],inactive
same,Potency,[2],inactive
same,Potency,[4],inactive
CCCC1O[C@@H]2C[C@H]3[C@@H]4CCC5=CC(=O)C=C[C@]5(C)[C@H]4[C@@H](O)C[C@]3(C)[C@]2(C(=O)CO)O1 (stereo partly drawn),outcome,[1],inactive
same,Potency,[2],inactive
CC(C)N=C(N)/N=C(\N)Nc1ccc(Cl)cc1,Potency,[2],inactive
Cc1c(C(C)C)c(=O)n(-c2ccccc2)n1C,Potency,[2],inactive
CC[C@H](C)C(=O)O[C@H]1CCC=C2C=C[C@H](C)[C@H](CC[C@@H]3C[C@@H](O)CC(=O)O3)[C@H]21,outcome,[1],inactive
same,Potency,[2],inactive
same,Potency,[4],inactive
same,Z-AUC,[12],1.25 (inactive)
same,Z-AUC,[12]; [21],1.13
same,Z-AUC,[12]; measured here: PEO4 Z-AUC,1.15
N[C@@H](Cc1cnc[nH]1)C(=O)O,outcome,[1],inactive
same,Potency,[2],inactive
same,Potency,[4],inactive
O=C(OCC(O)CO)c1ccccc1Nc1ccnc2cc(Cl)ccc12 (stereo not drawn),Potency,[2],inactive
C[C@@H]1C(=O)NC2=Nc3cccc(Cl)c3CN21,outcome,[1],inactive
same,Potency,[2],inactive
same,Potency,[4],inactive
CC(CCc1ccccc1)NCC(O)c1ccc(O)c(C(N)=O)c1 (stereo not drawn),outcome,[1],inactive
same,Potency,[2],inactive
same,Potency,[4],inactive
same,outcome,[13],inactive
same,Potency,[14],inactive
same,Potency,[15],inactive
same,outcome,[16],inactive
CCOc1ccc(NC(=O)CC(C)O)cc1 (stereo not drawn),Potency,[2],inactive
CCCCc1nc(Cl)c(CO)n1Cc1ccc(-c2ccccc2-c2nn[nH]n2)cc1,Potency,[2],inactive
NC(=O)c1cc[n+](CC2=C(C(=O)[O-])N3C(=O)[C@@H](NC(=O)Cc4cccs4)[C@H]3SC2)cc1,Potency,[2],10.1 µM (active)
c1ccc(CNCCNCc2ccccc2)cc1,Potency,[2],inactive
C[C@]12CC[C@@H]3c4ccc(O)cc4CC[C@H]3[C@@H]1CC[C@@H]2O,outcome,[1],inactive
same,Potency,[2],inactive
same,Potency,[4],inactive
same,Z-AUC,[12],0.573 (inactive)
same,Z-AUC,[12]; [21],0.0962
same,Z-AUC,[12]; measured here: PEO4 Z-AUC,0.419
CC1(C)CCC(NC(=O)[C@@H](N)CCC(=O)O)CC1,outcome,[1],inactive
same,Potency,[2],inactive
same,Potency,[4],inactive
O=C1CCC(c2ccc(-n3ccnc3)cc2)=NN1,outcome,[1],inactive
same,Potency,[2],inactive
same,Potency,[4],inactive
COc1cc2c(cc1O)CC[C@@H]1[C@@H]2CC[C@]2(C)[C@@H](O)CC[C@@H]12,outcome,[1],inactive
same,Potency,[2],inactive
same,Potency,[4],inactive
same,Z-AUC,[12],0.212 (inactive)
same,Z-AUC,[12]; [21],-0.545
same,Z-AUC,[12]; measured here: PEO4 Z-AUC,-0.454
O=c1ccc2ccccc2o1,outcome,[3],inactive
same,Potency,[2],inactive
same,Potency,[4],inactive
same,outcome,[17],inactive
same,outcome,[18],inactive
same,outcome,[5],inactive
same,Potency,[19],inactive
same,outcome,[6],inactive
same,max response,[7],0.354% (inactive)
same,outcome,[8],inactive
same,outcome,[9],inactive
same,outcome,[10],inactive
same,outcome,[11],inactive
CCC(NC(C)C)C(O)c1ccc(O)c(O)c1 (stereo not drawn),outcome,[1],inactive
same,Potency,[2],inactive
same,Potency,[4],inactive
CC(C)NC[C@@H](O)COc1cccc2ccccc12,Potency,[2],inactive
CNCCC=C1c2ccccc2CCc2ccccc21,outcome,[1],inactive
same,Potency,[2],inactive
same,Potency,[4],inactive
Nc1cc(Cl)c(NC2=NCCN2)c(Cl)c1,outcome,[1],inactive
same,Potency,[2],inactive
same,Potency,[4],inactive
COc1cc(/C=C/C(=O)O[C@H]2CC[C@]34C[C@]35CC[C@]3(C)[C@@H]([C@H](C)CCC=C(C)C)CC[C@@]3(C)[C@@H]5CC[C@H]4C2(C)C)ccc1O,Potency,[2],inactive
C/C=C/c1ccc(OC)cc1,outcome,[3],inactive
same,Potency,[2],inactive
same,Potency,[4],inactive
same,outcome,[18],inactive
same,outcome,[5],inactive
same,Potency,[19],15.8 µM (active)
same,outcome,[6],inactive
same,outcome,[20],inactive
same,max response,[7],-1.84% (inactive)
same,outcome,[8],inactive
same,outcome,[9],inactive
same,outcome,[10],inactive
same,outcome,[11],inactive
CC(=O)O[C@H]1C[C@@H]2CC[C@@H]3[C@H](CC[C@@]4(C)[C@H]3C[C@H]([N+]3(C)CCCCC3)[C@@H]4OC(C)=O)[C@@]2(C)C[C@@H]1[N+]1(C)CCCCC1,outcome,[1],inactive
same,Potency,[2],inactive
same,Potency,[4],inactive
